Source: PubChem BioAssay
The source made the active and inactive calls.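 Rule for the calls: active = GFP response above 150% of the DMSO level; inconclusive = fewer than 70 events counted for a yeast strain; inactive = the rest.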

assay: TOR pathway CIT2 reporter hit retest – S. cerevisiae, GFP fusion, cherry picks, mother/daughter gates, confirmation (AID 2274); details: S. cerevisiae CIT2-GFP strain, flow cytometry, 3 h; at 10 µM; stronger effect = higher value

| SMILES | GFP response, % of DMSO |
| --- | --- |
| CCc1nnc(NC(=O)c2nc(S(=O)(=O)Cc3ccc(C)cc3)ncc2Cl)s1 | 101% (inactive) |
| CN1/C(=C\C(=O)c2cccc(S(=O)(=O)N3CCCCC3)c2)C(C)(C)c2ccccc21 | 98.3% (inactive) |
| Cc1n[nH]c(C)c1N1C(=O)c2cccc3c(Br)ccc(c23)C1=O | 96.4% (inactive) |
| Cc1nnc(N2C(=O)c3cccc4cccc(c34)C2=O)s1 | 101% (inactive) |
| CS(=O)(=O)N1CCc2cc(C(=O)Nc3ccc(COCC(F)(F)F)cc3)ccc21 | 110% (inactive) |
| O=[N+]([O-])c1ccc(Sc2ccccc2Cl)nc1 | 105% (inactive) |
| CC(=O)Oc1ccc(N2C(=O)C3C4C=CC(CO)(O4)C3C2=O)cc1 (configuration not stated) | 109% (inactive) |

same assay, conditions: S. cerevisiae CIT2-GFP strain, flow cytometry, 3 h; measured here: daughter cell gate; at 10 µM; stronger effect = higher value

| SMILES | GFP response, % of DMSO [%] |
| --- | --- |
| N=c1n(CCN2CCCCC2)c2ccccc2n1CC(=O)c1ccc(Cl)c(Cl)c1 | 93.2 |
| COc1cc(NC(=O)c2ccccc2F)ccc1NC(=O)c1cc2ccccc2o1 | 97.4 |
| CCCC(=O)Nc1ccc(NC(=O)c2cc3ccccc3o2)c(OC)c1 | 99.2 |
| Cc1ccc(NC(=O)CCCSc2nc3ccccc3[nH]2)cc1 | 111 |
| COc1ccc2c(c1)C=Cc1ccccc1O2 | 106 |
| Cc1ccc(-n2nc(C)c3c(C)c(CCC(=O)O)c(C)nc32)cc1 | 101 |
| Oc1ccc(/C=N/Nc2nc(-c3cccnc3)nc3ccccc23)c(O)c1 | 108 |
| CCCOc1ccc(N2C(=O)CC(SCCN)C2=O)cc1 (configuration not stated) | 101 |
| CCN(CC)C(=O)c1ccc(-c2cccs2)s1 | 97.2 |
| O=C(COc1ccccc1[N+](=O)[O-])Nc1ccc(NC(=O)c2cc3ccccc3o2)cc1 | 92.1 |
